# DT40 TDP1 no CPT: qHTS for Inhibitors of human tyrosyl-DNA phosphodiesterase 1 (TDP1): qHTS in cells in absence of CPT. DT40 Tdp1-/- hTDP1 cells, no CPT, ATP luminescence, 48 h. Potency, µM (highest dose often 46.2 µM), hits mostly inhibitors. 420,000 compounds, 15% hits. AID 686978, 2013; also: nearly all actives have a fitted effect of over 55% in size
#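 Chicken DT40 Tdp1-/- cells stably complemented with human TDP1 were seeded at 400 cells/well with DMSO in place of 20 nM camptothecin. After compound pinning, cells grew at least 48 hr at 37 °C; viability read by CellTiter-Glo luminescence.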
# DT40 TDP1 CPT: growth inhibition of DT40 Tdp1-/-;hTDP1 cells with camptothecin (screen for TDP1 inhibitors). 420,000 compounds, 12% hits. chicken DT40 Tdp1-/-;hTDP1 cells + 20 nM CPT, ATP luminescence, 48 h. AID 686979. Potency, µM (highest dose often 46.2 µM), most hits filed as inhibitors; also: nearly all actives have a fitted effect of over 55% in size
#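 Chicken DT40 Tdp1-/- cells stably complemented with human TDP1 were seeded at 400 cells/well in medium containing 20 nM camptothecin, exposed to pin-transferred compounds, and grown at 37 °C for at least 48 hr. Viability was read as ATP luminescence.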
# RORg inh: inhibitors of mouse ROR gamma transcriptional activity; P51450; 310,000 compounds, 5.4% hits; Potency, µM (highest dose often 53.6 µM), most hits filed as inhibitors; AID 2551; Drosophila S2 Gal4-RORgamma UAS-luciferase reporter, 20 h; also: nearly all actives have a fitted effect of over 60% in size
# Target sequence (P51450 whole entry, looked up, the tested form may be a part): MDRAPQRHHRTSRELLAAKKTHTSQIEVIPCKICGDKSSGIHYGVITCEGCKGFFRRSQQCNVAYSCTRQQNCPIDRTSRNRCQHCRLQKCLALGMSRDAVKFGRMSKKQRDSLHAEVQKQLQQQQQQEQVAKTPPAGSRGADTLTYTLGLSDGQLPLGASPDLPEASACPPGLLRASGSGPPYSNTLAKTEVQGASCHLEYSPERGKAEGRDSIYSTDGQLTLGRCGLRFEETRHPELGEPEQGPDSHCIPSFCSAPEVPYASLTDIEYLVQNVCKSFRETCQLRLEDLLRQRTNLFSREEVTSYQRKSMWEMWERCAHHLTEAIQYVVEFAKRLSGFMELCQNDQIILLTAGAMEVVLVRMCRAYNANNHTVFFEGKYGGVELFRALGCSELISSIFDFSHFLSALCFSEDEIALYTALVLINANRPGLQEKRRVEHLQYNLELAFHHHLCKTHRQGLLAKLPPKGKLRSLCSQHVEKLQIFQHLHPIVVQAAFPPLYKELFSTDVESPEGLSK
#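 Drosophila Schneider cells stably carrying a metallothionein-driven Gal4 DBD–ROR gamma fusion and a UAS-Photinus luciferase reporter were exposed to compound for 1 hr, then induced with copper sulfate (700 uM final) for 20 hr at ambient temperature before luminescence reading.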
# TDP1 inh: blocks human tyrosyl-DNA phosphodiesterase 1; Q9NUW8; recombinant TDP1, AlphaScreen DNA substrate cleavage; Potency, µM (highest dose often 130 µM), most hits filed as inhibitors; 350,000 compounds, 0.28% hits; AID 485290; also: nearly all actives have a fitted effect of over 40% in size
#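 Signal: AlphaScreen proximity between streptavidin donor and anti-FITC acceptor beads on intact substrate. Reaction: Tdp1 1 nM, substrate 15 nM final, 5 min RT after 15 min compound preincubation.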
# VP16 counter: inhibits Gal4-VP16 luciferase reporter, ROR gamma counter-screen. Potency, µM (doses to about 53.6 µM), most hits filed as inhibitors. Drosophila S2 Gal4-VP16 UAS-luciferase, luminescence, 20 h. 310,000 compounds, 3.5% hits. AID 2546;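 also: Gal4-VP16 expression switched on by copper sulfate through the metallothionein promoter; nearly all actives have a fitted effect of over 50% in size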
# Hits are given with their value; n = inactive; u = inconclusive; x = no result shown; [ ] = remark or other dose. Compounds with a hit are over-represented: about 19% of the library has one in this group of screens. Calls follow the shape of the dose curve; as a rule, active = well fitted curve in the direction sought with a large enough effect; inconclusive = small, poorly fitted or top-dose-only effect, or another doubt; inactive = no such curve, though single readings can be large; an effect the other way counts as inactive or inconclusive.
SMILES,DT40 TDP1 no CPT,DT40 TDP1 CPT,RORg inh,TDP1 inh,VP16 counter
Cc1ccc2[nH]c(C)c(CC(=O)NCc3ccccc3)c2c1,u,n,n,n,n
CCCN1Cc2cccc(C(=O)N3CCN(c4cc(Cl)ccc4C)CC3)c2C1=O,13µM,u,n,n,u
CCN1CCN(c2ncc3c(n2)CCN(Cc2cc(Br)cs2)C3)CC1,21µM,18µM,x,n,x
Cn1nc(C(=O)Nc2ccc(-n3cnnn3)cc2)c2ccccc2c1=O,n,n,x,n,x
O=[N+]([O-])c1ccc(N/N=C/c2cccc(O)c2O)cc1,14.6µM,u,n,x,n
COc1ccc(C2/C=C\CN(Cc3ccccc3)CC(=O)N2Cc2ccc(F)cc2)cc1 (stereo unspecified),x,x,u,n,n
O=c1cc(CN2CCN(c3ccccc3)CC2)c2cc(O)c(-c3ccccc3)cc2o1,10.3µM,5.8µM,n,n,n
O=C(NCCc1ccccc1)c1ccc2c(c1)S(=O)(=O)c1cc(Cl)ccc1C2=O,n,21µM,x,n,x
CCc1cccc(CC)c1NC(=O)CO/N=C(\N)CC(=O)NC1CCCCC1,n,n,n,n,n
COc1ccc(CNS(=O)(=O)c2ccc(-n3cnnn3)c(OC)c2)cc1,n,n,u,n,n
COc1ccc(N2CC(C(=O)NC3=NCCS3)CC2=O)cc1 (stereo unspecified),n,n,n,n,n
COc1ccccc1N=NC1C(=O)N(C(N)=S)N=C1C (stereo unspecified),u,n,u,x,3.2µM
CCOc1cc2c(cc1OC)C(NC(=O)C(F)(F)F)CC2=O (stereo unspecified),n,n,n,n,n
COCCN1C=C(C(=O)OC)C(c2ccccc2C(F)(F)F)C(C(=O)OC)=C1,u,u,n,n,n
Cc1cc(=O)oc2cc(OCc3ccc(S(=O)(=O)N4CCOCC4)cc3)ccc12,29µM,u,n,n,n
O=C(NCc1ccccc1)C1=C[C@H](c2coc3ccccc3c2=O)C[C@H](OCc2ccc(CO)cc2)O1,u,u,n,n,n
S=C(Nc1ccc(Cl)cc1Cl)N1CCOCC1,n,n,n,n,n
COc1ccc(C(=O)NC(=S)NCc2cccnc2)cc1OC,u,n,n,n,n
COc1ccc(-c2csc3nc(C(C)(C)C)oc(=O)c23)cc1OC,u,n,n,n,n
O=C(Cn1c(=O)oc2ccccc21)Nc1nc(-c2ccc(Br)cc2)cs1,u,u,n,n,n
CC(=O)CC[N+](C)(C)C,14.6µM,13µM,x,x,x
CC(=O)Nc1ccc(S(=O)(=O)N(CC(=O)NC2CC2)Cc2ccccc2)cc1,n,n,x,n,x
CCOc1ccccc1NC(=O)N1CCC(n2c(C)nc3cccnc32)CC1,n,n,x,n,x
O=C(Nc1ccccc1C(=O)NC(Cc1ccccc1)C(=O)NC1CCCCCC1)c1ccccc1 (stereo unspecified),23µM,u,n,n,n
COCc1cccc(-c2csc(C(NC(C)=O)c3ccccc3)n2)c1 (stereo unspecified),n,n,x,x,x
SMILES,DT40 TDP1 no CPT,DT40 TDP1 CPT,RORg inh,TDP1 inh,VP16 counter
Cc1ccnc2c(N3C(=O)C4C5c6ccccc6C(c6ccccc65)C4C3=O)cccc12 (stereo unspecified),16.4µM,20.6µM,u,n,n
Cc1ccc(-n2ncc3c(Nc4ccc(Oc5ccccc5)cc4)ncnc32)c(C)c1,23µM,16µM,x,n,x
CC1CCc2c(sc3nc(CN4CCOCC4)nc(NS(=O)(=O)c4cccc([N+](=O)[O-])c4)c23)C1 (stereo unspecified),n,n,u,n,n
CN1CCN(c2ccccc2NC(=O)c2ccc(N3CCCCC3)c([N+](=O)[O-])c2)CC1,12µM,12µM,u,n,n
COc1cccc2c1C(=O)c1c(O)c3c(c(O)c1C2=O)CC(O)(C(C)=O)CC3OC1CC(N(C)C)C(O)C(C)O1 (stereo unspecified),0.082µM,0.0517µM,x,x,x
CCCCCCN[C@H]1CCC2C3CC=C4C[C@@H](O)CC[C@]4(C)C3CC[C@@]21C (stereo partly specified),u,16µM,x,n,x
CC(=O)NC(=S)Nc1ccc(S(=O)(=O)Nc2ncccn2)cc1,n,n,n,n,n
CCCN1CCC(NC(=S)Nc2ccc(OC)c(OC)c2)CC1,n,u,n,n,n
Cc1ccc(N=Nc2ccc(C)cc2NC(=O)Nc2ccccc2F)cc1,21µM,u,n,n,u
COc1ccccc1-c1c(C)[nH]n2c(=O)c(Cc3ccccc3)c(C)nc12,u,u,14µM,n,11µM
Cc1ccccc1OCC(=O)NC(=S)Nc1ccc(S(=O)(=O)NC2CCCCC2)cc1,13µM,u,n,n,n
Cc1cc(Cl)ccc1OCC(=O)N/N=C1\CC2C=CCC12 (stereo unspecified),n,n,n,n,n
Cc1[nH]c2ccccc2c1C1(O)C(=O)N(Cc2ccccc2Cl)c2ccccc21 (stereo unspecified),5.2µM,5.8µM,x,n,x
CC(CNC(=O)CN1C(=O)NC2(CCOc3ccccc32)C1=O)c1ccccc1 (stereo unspecified),u,14.6µM,x,n,x
COc1ccc(OC)c(Nc2nc(N)nc(CCl)n2)c1,18µM,12µM,n,x,u
COc1ccc(CNC(=O)C2Cc3c(-c4ccc5c(c4)OCO5)ccnc3O2)cc1OC (stereo unspecified),12µM,18µM,x,x,x
COC(=O)C1=C(C)N(Cc2ccccc2)C(=S)N[C@H]1c1ccc(Br)cc1,n,u,3.55µM,n,12.6µM
CCCCCCc1nc2ccccc2c(=O)n1NC(=O)c1c(O)c2c(n(CC(C)C)c1=O)CCCC2,3.3µM,4.6µM,n,n,n
CCN(CC)C(=O)C1=C(C)N(CCCN2CCCC2=O)C(=O)C(CC(=O)NCc2cccs2)C1 (stereo unspecified),n,n,x,x,x
CN(CC(=O)NCCCN1CCOCC1)S(=O)(=O)c1ccc(Cl)cc1,n,n,x,n,x
Cc1ccc2c(/C=C/c3ccc(N(C)C)cc3)ccnc2c1C,u,13µM,x,x,x
COc1cc2c(cc1OC)CN(Cc1cc(=O)oc3c(C)c(C)ccc13)CC2,21µM,u,u,n,n
COc1ccccc1Nc1nc(N)nc(-c2oc3ccccc3c2C)n1,u,8.2µM,n,n,n
CCS(=O)(=O)c1oc(-c2ccc(F)cc2)nc1S(=O)(=O)c1ccccc1,0.58µM,0.26µM,x,n,x
CCOC(=O)Nc1ccc(C(=O)c2ccncc2)cc1,u,u,n,x,n
SMILES,DT40 TDP1 no CPT,DT40 TDP1 CPT,RORg inh,TDP1 inh,VP16 counter
COc1ccc(NC(=O)COC(=O)CC2CC3CCC2C3)c([N+](=O)[O-])c1 (stereo unspecified),u,n,n,n,n
COc1cc(Br)c(C[N+]2(CCOCCC3CCC4CC3C4(C)C)CCOCC2)cc1OC (stereo unspecified),1.88µM,1.88µM,x,x,x
NNC(=O)CNc1cccc(Cl)c1,n,n,n,n,n
C[C@@H]1CN([C@H](C)CO)C(=O)CCCn2nncc2CO[C@H]1CN(C)Cc1ccc2c(c1)OCO2,n,n,x,x,x
CCN1CCN(Cc2ccc(NC(=O)c3ccc(C)c(NC(=O)C[C@@H]4NC(=O)[C@H](Cc5ccccc5)NC4=O)c3)cc2C(F)(F)F)CC1,n,n,n,n,n
Oc1ccccc1N=Cc1c(O)ccc2ccccc12,n,u,8.9µM,n,u
O=C(NCCCN1CCCCC1)c1ccc2c(c1)NC(=O)C(N1CCCCC1)S2 (stereo unspecified),n,u,n,n,n
CCC(Oc1ccc(F)cc1)C(=O)Nc1nc2c(s1)CCCC2 (stereo unspecified),16µM,u,x,n,x

# Bioassay records (PubChem BioAssay)
